# Compound activity from PubChem BioAssay.
# TDP1 cell noCPT – qHTS for Inhibitors of human tyrosyl-DNA phosphodiesterase 1 (TDP1): qHTS in cells in absence of CPT | DT40 Tdp1-/- hTDP1 cells, no CPT, ATP luminescence, 48 h | Potency, µM (highest dose often 46.2 µM), without a hit: top-dose activity change, negative = growth inhibition, hits mostly inhibitors | 15% of 420,000 active; also: potency is read from the fitted curve at half-maximal effect; nearly all actives have a fitted effect of over 55% in size
#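 A cellular qHTS used chicken DT40 cells lacking endogenous Tdp1 but carrying stably transfected human TDP1. Compounds were applied without camptothecin, and cell growth kinetics were judged by ATP-dependent luminescence after ≥48 hr.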
# IL-1B inflam inh – blocks inflammasome-driven IL-1 beta release. 4.7% of 360,000 active. THP-1 LPS/ATP IL-1B secretion, AlphaLISA, 16 h; stronger effect = lower value. AID 743279. activity change, % at 57.5 µM; in the data active = activity change below about -50%; inconclusive = mostly about -30% to -49%
#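 THP-1 cells pretreated 1 hr with compounds (up to 57.5 uM final), then stimulated with LPS (250 ng/mL final) plus ATP (1.25 mM final); secreted IL-1B measured by AlphaLISA after 16 hr, decreased signal indicating inhibition.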
# DT40 TDP1 CPT – growth inhibition of DT40 Tdp1-/-;hTDP1 cells with camptothecin (screen for TDP1 inhibitors) | AID 686979 | Potency, µM (top dose mostly 46.2 µM), inactives show at the highest dose activity change, negative = growth inhibition, actives largely listed as inhibitors | chicken DT40 Tdp1-/-;hTDP1 cells + 20 nM CPT, ATP luminescence, 48 h | 12% of 420,000 active; also: potency is read from the fitted curve at half-maximal effect; nearly all actives have a fitted effect of over 55% in size
#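 Chicken DT40 Tdp1-/- cells stably complemented with human TDP1 were seeded at 400 cells/well in medium containing 20 nM camptothecin, exposed to pin-transferred compounds, and grown at 37 °C for at least 48 hr. Viability was read as ATP luminescence.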
# ELG1 repair inh – blocks ELG1-dependent DNA repair in HEK293T cells; Potency, µM (series often up to 46.1 µM), for the others: top-dose activity change, negative = inhibition, actives largely listed as inhibitors; HEK293T ELG1-luciferase reporter, luminescence, 16 h; DNA damage induced by 5-fluorouridine; 2.3% of 330,000 active; also: potency is read from the fitted curve at half-maximal effect; nearly all actives have a fitted effect of over 55% in size
#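 5-Fluorouridine DNA damage + compound/DMSO, 2,000 cells/well, 16 h, 37 °C/5% CO2. ONE-Glo, 30 min RT, luminescence. Readout = decrease in reporter signal.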
# RORg inh – ROR gamma (mouse) transcription inhibition; 5.4% of 310,000 active; Potency, µM (top dose mostly 53.6 µM), without a hit: top-dose activity change, negative = inhibition, usual class: inhibitors; Drosophila S2 Gal4-RORgamma UAS-luciferase reporter, 20 h; P51450; also: potency is read from the fitted curve at half-maximal effect; nearly all actives have a fitted effect of over 60% in size
# Target sequence (P51450 whole entry, looked up, the tested form may be a part): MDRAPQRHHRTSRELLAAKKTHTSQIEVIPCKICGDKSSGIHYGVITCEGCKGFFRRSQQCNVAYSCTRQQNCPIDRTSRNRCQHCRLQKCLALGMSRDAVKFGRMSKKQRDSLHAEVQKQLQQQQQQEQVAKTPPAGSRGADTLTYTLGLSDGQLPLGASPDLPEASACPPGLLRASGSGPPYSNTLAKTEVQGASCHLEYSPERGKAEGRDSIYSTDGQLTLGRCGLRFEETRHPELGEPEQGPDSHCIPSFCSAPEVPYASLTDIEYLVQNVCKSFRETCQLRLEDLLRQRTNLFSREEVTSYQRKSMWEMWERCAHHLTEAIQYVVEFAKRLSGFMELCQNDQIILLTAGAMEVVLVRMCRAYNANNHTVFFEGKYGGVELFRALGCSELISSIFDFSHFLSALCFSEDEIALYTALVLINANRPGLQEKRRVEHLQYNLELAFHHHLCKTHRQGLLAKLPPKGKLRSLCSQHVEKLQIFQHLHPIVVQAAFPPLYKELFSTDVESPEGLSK
#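 Read-out: Photinus luciferase luminescence; inhibitors lower reporter signal. Insect Schneider cells with Gal4-ROR gamma fusion under metallothionein promoter, UAS reporter; 700 uM final copper sulfate induction, 20 hr, ambient temperature.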
# Gal4-VP16 FLuc – Gal4-VP16 reporter inhibition counter-screen; Potency, µM (doses to about 53.6 µM), without a hit: top-dose activity, negative = inhibition, actives largely listed as inhibitors; 3.5% of 310,000 active; Drosophila S2 Gal4-VP16 UAS-luciferase, luminescence, 20 h; AID 2546;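 also: Gal4-VP16 expression switched on by copper sulfate through the metallothionein promoter; potency is read from the fitted curve at half-maximal effect; nearly all actives have a fitted effect of over 50% in size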
# The depositor's hits bear a star; i = inactive; ? = inconclusive; · = no result given; [ ] = remark or other dose. The list is not random: actives were taken first. Their share in the collection is about 21%. Unless noted, calls follow the shape of the dose curve; as a rule, active = well fitted curve in the direction sought with a large enough effect; inconclusive = small, poorly fitted or top-dose-only effect, or another doubt; inactive = no such curve, though single readings can be large; an effect the other way counts as inactive or inconclusive. % is scaled to controls: 0 for no effect and ±100 for the full control effect.
SMILES,TDP1 cell noCPT,IL-1B inflam inh,DT40 TDP1 CPT,ELG1 repair inh,RORg inh,Gal4-VP16 FLuc
Cc1cccc(C(=O)Nc2cccc3cccnc23)c1,-18%,11,7%,?,31%,5%
CC1(C(=O)NS(=O)(=O)c2cccc(Cl)c2)CCN1C(=O)c1cccc2ccccc12 (stereo unspecified),8%,39,-1%,·,·,·
CC(=NNC(=O)CSCC(=O)NN=C(C)c1ccccc1)c1ccccc1,-17%,1,-4%,·,·,·
CN(Cc1ccccn1)Cc1nc(Cc2ccccc2Cl)no1,14%,0,3%,10%,-17%,7%
Cc1ccc(Cc2c(-c3cccc(Cl)c3)nc3ccc(C)cn23)cc1,16µM*,-8,?,·,·,·
CCOC(=O)c1c(NC(=O)c2ccccc2C)sc2c1CC(C)(C)OC2,?,-28,?,?,-3%,-17%
CS(=O)(=O)N(CC(=O)O)c1cc(C(F)(F)F)ccc1Cl,4%,0,-9%,30%,·,·
COc1cc(C(=O)NCC(=O)N/N=C/c2c(C)[nH]c3ccccc23)cc(OC)c1OC,26µM*,-4,?,?,18%,-3%
CC(C)(C)C1=CC(=Nc2ccccc2N)C=C(C(C)(C)C)C1=O,?,-113*,?,3%,-11%,5%
O=C(O)/C=C/C(=O)c1c(-c2ccccc2)[nH]c2ccccc12,?,9,?,?,14µM*,?
CO/N=C(\C(=O)N[C@@H]1C(=O)N2C(C(=O)O)=C(CSc3nc(=O)c(O)nn3C)CS[C@H]12)c1csc(N)n1,-27%,·,0%,·,·,·
Cc1ccc(-c2c(C(=O)N/N=C/c3ccc(OC(C)C)cc3)nnn2-c2nonc2N)cc1,?,41,-21%,15%,-98%,?
COc1ccc2[nH]c3c(N4CCc5ccccc5C4)ncnc3c2c1,1.3µM*,-97*,1.2µM*,?,?,13µM*
CCCOc1ccc(C2c3c(-c4ccccc4O)n[nH]c3C(=O)N2Cc2ccncc2)cc1OCC (stereo unspecified),-24%,·,23µM*,·,·,·
Cc1cc(C)n(-c2nc(SCC(=O)Nc3nccs3)c3c4c(sc3n2)COC(C)(C)C4)n1,23µM*,0,?,?,?,?
C=CCNc1nc(-c2sc(NC(=O)C(C)(C)C)nc2C)c(-n2cc(-c3ccccc3)nn2)s1,15µM*,-1,21µM*,·,·,·
N#CC(Cc1cccc(CC(C#N)(c2ccccc2)c2ccccc2)c1)(c1ccccc1)c1ccccc1,4.1µM*,5,3.3µM*,0%,-7%,2%
COc1ccc(-n2nc(C(=O)Nc3ccc(OC)c(OC)c3)c3c4ccccc4n(C)c3c2=O)cc1,?,93,?,8.2µM*,24%,-2%
COc1ccccc1NC(=O)Cc1csc(NC(=S)Nc2ccc(C)cc2)n1,?,6,?,?,0.89µM*,2.8µM*
COc1ccc(CNC(=O)NCCc2c[nH]c3ccccc23)cc1,1%,-15,?,?,22%,-3%
Cc1ccc2nc(NNC(=O)c3ccc4c(c3)OCCO4)sc2c1,?,14,-21%,12%,4.5µM*,?
O=C(Cn1ncc2c(=O)oc3ccccc3c21)NCc1ccc(Cl)cc1,-6%,·,-1%,·,·,·
O=C(Cn1nnc(-c2ccc(Cl)cc2)n1)NC(=O)NC1CCCC1,6%,57,16%,·,·,·
COC(=O)c1c(C)oc2ccc(N(C(=O)c3ccncc3)S(=O)(=O)c3c(C)cc(C)cc3C)cc12,1.2µM*,·,1.8µM*,·,·,·
O=C(Nc1ccc(Oc2cccnc2)cc1)C1CCN(Cc2cc(Cl)ccc2O)CC1,13µM*,-4,8.2µM*,?,24%,?
SMILES,TDP1 cell noCPT,IL-1B inflam inh,DT40 TDP1 CPT,ELG1 repair inh,RORg inh,Gal4-VP16 FLuc
COc1cc(CC(NC(C)=O)C(=O)NC2CCN(c3nc(C)cc(C)c3C#N)CC2)cc(OC)c1 (stereo unspecified),-11%,2,-4%,-10%,-11%,-9%
COc1ccc(N(C(=O)C2COc3ccccc3O2)C(C(=O)NC2CCCCC2)c2ccccc2)cc1OC (stereo unspecified),?,4,?,-19%,11%,-8%
CN1CCN(CCCNC(=O)C2CC(=O)N(C3CCCCC3)C2)CC1 (stereo unspecified),7%,17,6%,8%,6%,0%
CSc1nnc(NC(=O)c2nc(S(=O)(=O)Cc3ccccc3)ncc2Cl)s1,16µM*,-100*,12µM*,?,13µM*,?
COc1cc(C(=O)Nc2cccc3cccnc23)cc(OC)c1OC,26µM*,-20,?,21µM*,-3%,-16%
COCCN1C(=O)N[C@@H](c2ccccc2)[C@H](C(=O)OC)[C@H]1C,-10%,10,-2%,·,·,·
Cc1cccc(N(C(=O)c2snc(C(N)=O)c2N)C(C(=O)NCC2CCCO2)c2ccc(N(C)C)cc2)c1C (stereo unspecified),?,7,?,12%,18%,7%
S=c1[nH]nc(Cc2noc3ccccc23)n1-c1ccccc1,?,-19,?,?,10µM*,-6%
CC(C)CCNC(=O)Cn1c2c(c(-c3ccccc3Cl)cc1=O)CCC2,?,-10,-23%,-26%,32%,-17%
COCCN1CN(S(=O)(=O)c2cccc(Cl)c2)c2nc3ccccc3nc21,-13%,0,-14%,-1%,22%,6%
O=C(/C=C/c1ccc(F)cc1)Nc1ccc(S(=O)(=O)N2CCOCC2)cc1,-5%,-14,?,-4%,-1%,1%
Cc1ccc(S(=O)(=O)NC(C)C(=O)OCC(=O)Nc2sccc2C(N)=O)cc1 (stereo unspecified),-3%,2,-9%,·,·,·
COCCNC(=O)Cn1c(=O)c2cccn2c2ccc(F)cc21,-4%,·,4%,·,·,·
O=C(Nc1cccc(F)c1)Nc1nnc([C@@H]2O[C@H](CO)[C@@H](O)[C@H]2O)s1,-8%,29,-13%,·,·,·
Cc1ccc(-n2cc(S(=O)(=O)c3ccc(C)cc3)[nH]c2=O)cc1,-9%,4,-9%,1%,8%,-1%
COc1ccc(C(=O)Cn2c(C(=O)/C=C/c3ccccc3)nc3ccccc32)cc1,23µM*,-27,15µM*,?,4µM*,?
CC1(C)C(=O)C2(CCCCC2)C(=O)OC1c1cccn1-c1ccc([N+](=O)[O-])cc1 (stereo unspecified),?,4,?,8%,-6%,1%
COCCCNc1nc2c(c(=O)n(C)c(=O)n2C)n1Cc1ccccc1,12µM*,·,16µM*,·,·,·
Oc1ccc(/C=N/Nc2nc(N3CCCCCC3)nc(N3CCCCCC3)n2)c(O)c1,?,-99*,?,?,16µM*,?
C=CCNc1nc2ccccc2c(=O)[nH]1,21µM*,31,?,-5%,18%,25%
Cc1ccccc1Cn1ccc(NC(=O)c2nn3cccnc3c2Cl)n1,?,-11,21µM*,?,35%,-12%
